Laboratory results from ChEMBL document CHEMBL3988442, “University of Dundee, Small-Polar-MMV Screening Library” (2021).
The whole screen tested about 48,000 compounds, of which about 13,000 (27%) showed an effect of 50% or more. This is one part of the list.

tested on: Wolbachia pipientis; experiment: Anti-Wolbachia Cell-Based Screen; type: functional; set-up: scale not given: in the data most compounds retested in dose-response had high values; details: 5 µM

Row | SMILES | Percent Effect
1 | O=C(CC1CC1)N1CCC2(COCc3cnc(-c4cccnc4)nc32)C1 (configuration not stated) | 110.1%
2 | O=C(O)C(F)(F)F.O=C(O)C(F)(F)F.c1cncc(C2COC3(CCN(CC4CC4)CC3)C2)c1 (configuration not stated) | 1.552%
3 | c1ccc2cc(OCCN3CCOC(Cn4cncn4)C3)ccc2c1 (configuration not stated) | 0.3629%
4 | COc1ccccc1OCc1cc(C(=O)N2CCN(C(C)=O)CC2)n[nH]1 | -25.23%
5 | CCN1CC2(CCC1=O)CCN(Cc1cccc(C#N)c1)CC2 | -7.959%
6 | c1ccc(NCc2cn3c(n2)CN(Cc2nccs2)CC3)nc1 | 0.03801%
7 | Cc1ccoc1C(=O)N(CCN(C)C)Cc1ccccn1 | -10.81%
8 | CN(CCC#N)C(=O)CSc1cc(F)ccc1F | 10.19%
9 | CS(=O)(=O)N1C[C@@H]2CC[C@H](C1)N(Cc1cscn1)C2=O | -6.714%
10 | CCCS(=O)(=O)N1CCc2onc(CNc3ncccn3)c2C1 | 6.344%
11 | CCN(Cc1ccccn1)Cc1cc(Cl)ccc1OC | -5.315%
12 | O=C(Nc1ccccc1F)N1CCN(Cc2noc(C3CC3)n2)CC1 | 0.2085%
13 | COCC(O)CN(C)c1ccnc2cc(F)ccc12 (configuration not stated) | 83.56%
14 | Cn1ccnc1CN1CCC(c2ccnc(-c3cccc(O)c3)c2)C1 (configuration not stated) | 8.376%
15 | CN(C)c1ccc(-c2cccc(-c3ccn(CCCO)n3)c2)nn1 | 106.7%
16 | Cn1nccc1-c1nnn2c1COCC(CNC1CCOCC1)C2.O=C(O)C(F)(F)F.O=C(O)C(F)(F)F (configuration not stated) | 88.78%
17 | CC(NS(=O)(=O)N(C)C)c1cccc(-n2cccn2)c1 (configuration not stated) | -7.408%
18 | CCNC(=O)NC(c1ccc(C)cc1)c1cccc(S(C)(=O)=O)c1 (configuration not stated) | 96.65%
19 | CNC(=O)[C@H]1C[C@@H]2CN(C(=O)c3cscn3)C[C@@H]2N1S(C)(=O)=O | -14.13%
20 | Cc1noc(C)c1-c1cccc(C2CN(CC(=O)N(C)C)CCO2)n1.O=CO (configuration not stated) | 138.9%
21 | Cc1cnc(N2CCC(c3ccccc3)CC2)nc1-c1ccnn1C | -8.504%
22 | CN(Cc1c(F)cccc1Cl)C(=O)c1cnn(CCN2CCCCC2)c1 | 4.459%
23 | COc1ccc([C@@H]2CN(c3cc(OC)ncn3)C[C@H]2N(C)C)cc1 | 11.08%

Row | SMILES | Percent Effect
24 | CC(C)N1CCCC(CN(C)c2ccc(Cn3ccnc3)cn2)C1 (configuration not stated) | -1.53%
25 | CN1C(=O)C(C)(C)COc2cc(NS(=O)(=O)c3ccccc3)ccc21 | 19.53%
26 | c1nc2c(c(C3CC3)n1)CCN(Cc1ccoc1)CC2 | -6.028%
27 | CCOC(=O)CN1CCC2(CC1)CC(NC(=O)c1ccccn1)CO2 (configuration not stated) | -1.011%
28 | CCc1csc(CNc2nc3c(s2)c(C)nn3C)n1 | -26.31%
29 | CCn1nc(CC(C)C)cc1C(=O)N1CCOCC(O)C1 (configuration not stated) | 14.61%
30 | CC(C)(C)CC(=O)N1CSCC1C(=O)NCc1cccc(C#N)c1 (configuration not stated) | -25.6%
31 | Cc1ccccc1N1CCCN(C(=O)c2cn(C)c3ccccc23)CC1 | 5.002%
32 | CC(C)c1n[nH]c(C2CN(Cc3nnc(C4CC4)o3)CCO2)n1 (configuration not stated) | -9.108%
33 | CN1C[C@@H](C(=O)NC2CCCC2)[C@@]2(COc3ccc(F)cc3C2=O)C1 | 83.49%
34 | c1ccc(CCN2CCN(c3ccc4nncn4n3)CC2)cc1 | 80.05%
35 | O=C(COCc1ccccc1Cl)N1CCCC(n2ccnc2)C1 (configuration not stated) | 103.7%
36 | CCOCC(=O)N1Cc2cnc(-c3ccccc3)nc2C1 | 12.32%
37 | Cc1cccc2c1nc1n2[C@@H](CNC(=O)Cc2ccccc2)COC1 | -6.284%
38 | Nc1ncc(CN2C[C@H](C3CC3)[C@@H](N)C2)cn1 | -6.254%
39 | CCc1cccc(NC(=O)N2CCn3cnc(COC)c3C2)c1 | 112.6%
40 | Cc1cnc(N2C[C@@H]3CCN(CC4CC4)C(=O)[C@H]3C2)nc1 | 4.769%
41 | CC(C)NC(=O)N1C[C@H]2C[C@H](C(=O)NCc3ccccc3)[C@@H](C1)O2 | -9.895%
42 | CC(=O)c1csc(-c2csc(Cn3ccc(=O)[nH]c3=O)n2)c1 | -9.484%
43 | CC(C)[C@H](NS(C)(=O)=O)C(=O)NCc1cc(-c2ccco2)n[nH]1 | 84.23%
44 | CSCCC(O)C(=O)N1CCCN(Cc2ccc(F)cc2)CC1 (configuration not stated) | 20.52%
45 | Cc1cccc(CN2CCOC3(COCCN(CCN(C)C)C3)C2)n1.O=C(O)C(F)(F)F.O=C(O)C(F)(F)F.O=C(O)C(F)(F)F (configuration not stated) | -6.557%
46 | CCc1ncc(C(=O)N2CCOCC2CC(=O)c2ccccc2)s1 (configuration not stated) | -7.731%

Row | SMILES | Percent Effect
47 | COc1ncc(C2(O)CCN(Cc3cccs3)CC2)c(OC)n1.Cl | -7.48%
48 | CCN(Cc1ccncc1)C(=O)C1COc2c(cccc2OC)C1 (configuration not stated) | -5.298%
49 | Cc1cccc(C)c1OCCC(=O)N1CCC(c2nncn2C)CC1 | 0.8719%
50 | O=C(NCC1CC1)C1=NOC2(CCN(Cc3ccc4c(c3)OCO4)C2)C1 (configuration not stated) | -22.77%
51 | O=C(c1ncccn1)N1C[C@@H]2COC[C@]2(COCc2cccnc2)C1 | 11.05%
52 | Cn1ccnc1CN1CCCN(C(=O)c2cccc(CC#N)c2)CC1 | 107.2%
53 | CN(Cc1cn2c(n1)CN(C1CCOC1)CC2)Cc1ccco1.O=C(O)C(F)(F)F.O=C(O)C(F)(F)F (configuration not stated) | -12.79%
54 | CNC(=O)CS(=O)(=O)NC1CCC(C)CC1 (configuration not stated) | 97.23%
55 | COc1ccc(C2(NCc3noc(C4CC4)n3)CCOCC2)cc1 | -5.013%
56 | CN(C)c1ccc(CC(=O)N2C[C@H](C3CC3)[C@@H](N)C2)cc1 | -4.487%
57 | CC(=O)N1CCC(C)(c2cc[nH]n2)CC1 | 158.8%
58 | Nc1nccc(C2CCCN(CC3CC3)C2)n1 (configuration not stated) | 142.8%
59 | CCCc1ccc(CN2C[C@H]3C(=O)N(CC4CC4)C[C@@]3(C(=O)O)C2)o1 | -18.71%
60 | O=C(c1coc2ccccc12)N1CCS(=O)(=O)CC1 | 0.973%
61 | COCCN1CC(=O)c2sc(NCc3ccccc3)nc2C1 | 105.3%
62 | COc1cccc(COCC(O)CN2CC(n3cccn3)C2)c1 (configuration not stated) | -10.3%
63 | O=C(NCc1n[nH]c2c1CCCCC2)c1cnn2c1CCCC2 | -12.98%
64 | COc1cccc(-c2cc(C(=O)Nc3nc[nH]n3)[nH]n2)c1 | 131.8%
65 | O=C(Cc1cccs1)N1C[C@@H]2COC[C@]2(COc2cccnc2)C1 | 7.396%
66 | NC(=O)C(NC(=O)c1cc(Cl)c[nH]1)c1ccccc1 (configuration not stated) | 10.72%
67 | CN(CC(=O)NS(=O)(=O)c1cccs1)Cc1ccccc1 | -0.04031%
